In publication PMC7862700, “An all-to-all approach to the identification of sequence-specific readers for epigenetic DNA modifications on cytosine” one finds binding signal data, which are given here for one sequence.

Common to all, as to experiment: DAPPL (digital affinity profiling via proximity ligation, sequencing); 10 mM Tris-HCl pH 7.5, 50 mM NaCl, 1 mM DTT, 4% glycerol, room temperature, 30 min; GST-TFs on glutathione beads, 16-mer random dsDNA library, 0.1% formaldehyde crosslink after washing; high values mean tight binding
Conditions in all cases: protein: recombinant; tags: N-terminal GST; dsDNA, one strand shown

One assay addresses T1, GABPA (Homo sapiens, UniProt Q06546 1-454).
T1 sequence: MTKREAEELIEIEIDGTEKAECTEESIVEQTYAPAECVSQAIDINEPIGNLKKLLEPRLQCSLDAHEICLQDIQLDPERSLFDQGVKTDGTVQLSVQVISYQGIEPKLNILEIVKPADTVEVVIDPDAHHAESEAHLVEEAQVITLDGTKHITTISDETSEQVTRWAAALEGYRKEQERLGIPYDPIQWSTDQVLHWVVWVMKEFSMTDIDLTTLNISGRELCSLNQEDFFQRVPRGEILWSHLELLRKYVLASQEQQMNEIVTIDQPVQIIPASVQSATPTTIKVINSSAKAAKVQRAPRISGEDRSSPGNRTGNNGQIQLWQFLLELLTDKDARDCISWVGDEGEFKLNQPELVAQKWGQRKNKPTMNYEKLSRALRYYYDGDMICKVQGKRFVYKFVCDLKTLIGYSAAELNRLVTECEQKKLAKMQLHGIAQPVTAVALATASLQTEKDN
In short, it runs like this:
(§1)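 Sequencing on an Illumina NextSeq500 followed washing, crosslinking with 0.1% formaldehyde, proximity ligation (BsaI/T4 ligase, 1 h, 37 °C) and PCR amplification of pools that had been incubated for 30 min at room temperature with 200 nmole of a random double-stranded 16-mer DNA library in Tris/NaCl/DTT/glycerol buffer. Each pool held DNA-barcoded human transcription factors, expressed in yeast as GST fusions and captured on glutathione beads, plus a tag-only sample. Binding signal is a hexamer's read frequency for a factor divided by its frequency in the tag-only sample.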

The target in the next assay is ELF1 (Homo sapiens, UniProt P32519 1-619). In short, it runs like this:
as §1

The next assay addresses ETV5 (Homo sapiens, UniProt P41161 1-510). The method, boiled down:
as §1

The target of the next assay is T2, SPIC (Homo sapiens, UniProt Q8N5J4 1-248).
T2 sequence: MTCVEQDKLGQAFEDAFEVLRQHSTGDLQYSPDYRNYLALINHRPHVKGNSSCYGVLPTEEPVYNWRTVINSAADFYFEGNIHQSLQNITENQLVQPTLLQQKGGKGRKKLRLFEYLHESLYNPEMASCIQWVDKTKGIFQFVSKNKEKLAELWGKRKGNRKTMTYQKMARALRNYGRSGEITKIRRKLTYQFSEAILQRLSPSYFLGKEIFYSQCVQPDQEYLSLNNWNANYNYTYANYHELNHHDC
In short, it runs like this:
as §1

The target in another assay is T3, ELK4 (Homo sapiens, UniProt P28324-2 1-405).
T3 sequence: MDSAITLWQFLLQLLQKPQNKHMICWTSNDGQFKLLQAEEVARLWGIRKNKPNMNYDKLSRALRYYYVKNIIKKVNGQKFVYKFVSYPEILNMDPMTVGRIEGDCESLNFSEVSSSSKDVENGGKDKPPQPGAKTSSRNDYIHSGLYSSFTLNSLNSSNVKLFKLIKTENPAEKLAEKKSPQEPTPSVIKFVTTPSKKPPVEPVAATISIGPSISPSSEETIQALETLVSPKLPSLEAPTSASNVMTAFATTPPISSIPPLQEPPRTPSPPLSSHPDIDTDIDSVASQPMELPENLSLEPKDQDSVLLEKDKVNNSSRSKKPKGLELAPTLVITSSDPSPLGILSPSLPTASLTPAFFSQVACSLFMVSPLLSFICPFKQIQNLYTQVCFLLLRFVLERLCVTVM
In short, it runs like this: as §1

A further assay deals with T4, ETV7 (Homo sapiens, UniProt Q9Y603 1-341).
T4 sequence: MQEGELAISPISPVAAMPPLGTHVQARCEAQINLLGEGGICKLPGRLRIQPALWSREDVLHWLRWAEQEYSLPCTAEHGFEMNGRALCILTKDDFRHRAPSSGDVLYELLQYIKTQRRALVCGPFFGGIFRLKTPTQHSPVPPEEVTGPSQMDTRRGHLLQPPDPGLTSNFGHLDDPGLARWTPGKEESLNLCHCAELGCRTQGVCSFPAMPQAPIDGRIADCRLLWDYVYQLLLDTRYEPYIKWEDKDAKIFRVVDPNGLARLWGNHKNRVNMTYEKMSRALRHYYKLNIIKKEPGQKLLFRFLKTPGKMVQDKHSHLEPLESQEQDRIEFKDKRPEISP
In short, it runs like this: as §1

A further assay addresses T5, ETV3 (Homo sapiens, UniProt P41162-2 1-143).
T5 sequence: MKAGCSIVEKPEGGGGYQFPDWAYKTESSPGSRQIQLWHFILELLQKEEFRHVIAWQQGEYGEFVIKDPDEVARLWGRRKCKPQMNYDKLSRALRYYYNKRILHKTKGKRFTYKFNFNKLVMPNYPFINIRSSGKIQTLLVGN
The method, boiled down:
as §1

In the next assay the target is ETV6 (Homo sapiens, UniProt P41212 1-452). The method, boiled down:
as §1

Chain of ELF1 (P32519 whole entry): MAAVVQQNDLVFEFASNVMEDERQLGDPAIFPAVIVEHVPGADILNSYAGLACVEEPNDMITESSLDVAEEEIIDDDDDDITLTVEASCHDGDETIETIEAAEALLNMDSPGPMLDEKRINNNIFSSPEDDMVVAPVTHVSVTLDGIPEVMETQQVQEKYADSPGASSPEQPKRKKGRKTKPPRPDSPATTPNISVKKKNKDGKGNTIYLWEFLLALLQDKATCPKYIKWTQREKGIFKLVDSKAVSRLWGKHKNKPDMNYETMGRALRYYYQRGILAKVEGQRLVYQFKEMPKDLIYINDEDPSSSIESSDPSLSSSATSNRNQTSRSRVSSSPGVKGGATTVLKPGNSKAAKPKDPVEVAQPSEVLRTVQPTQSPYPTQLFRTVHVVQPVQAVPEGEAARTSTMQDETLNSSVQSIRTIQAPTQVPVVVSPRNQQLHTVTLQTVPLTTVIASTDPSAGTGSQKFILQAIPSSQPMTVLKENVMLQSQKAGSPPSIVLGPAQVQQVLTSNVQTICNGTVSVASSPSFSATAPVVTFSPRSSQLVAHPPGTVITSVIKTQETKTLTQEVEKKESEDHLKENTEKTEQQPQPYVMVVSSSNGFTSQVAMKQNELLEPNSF
Chain of ETV6 (P41212 whole entry): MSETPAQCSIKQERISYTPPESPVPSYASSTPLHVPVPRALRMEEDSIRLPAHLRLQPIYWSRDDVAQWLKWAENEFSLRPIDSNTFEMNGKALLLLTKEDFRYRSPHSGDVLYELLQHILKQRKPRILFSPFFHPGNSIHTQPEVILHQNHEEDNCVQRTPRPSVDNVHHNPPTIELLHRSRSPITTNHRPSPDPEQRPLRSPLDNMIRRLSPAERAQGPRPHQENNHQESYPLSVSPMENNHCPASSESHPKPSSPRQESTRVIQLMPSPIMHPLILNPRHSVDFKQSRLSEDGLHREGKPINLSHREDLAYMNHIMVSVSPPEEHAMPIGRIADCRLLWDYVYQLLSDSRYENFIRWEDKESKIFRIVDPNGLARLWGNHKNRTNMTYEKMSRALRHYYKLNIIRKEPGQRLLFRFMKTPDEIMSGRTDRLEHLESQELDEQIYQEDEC
Chain of ETV5 (P41161 whole entry): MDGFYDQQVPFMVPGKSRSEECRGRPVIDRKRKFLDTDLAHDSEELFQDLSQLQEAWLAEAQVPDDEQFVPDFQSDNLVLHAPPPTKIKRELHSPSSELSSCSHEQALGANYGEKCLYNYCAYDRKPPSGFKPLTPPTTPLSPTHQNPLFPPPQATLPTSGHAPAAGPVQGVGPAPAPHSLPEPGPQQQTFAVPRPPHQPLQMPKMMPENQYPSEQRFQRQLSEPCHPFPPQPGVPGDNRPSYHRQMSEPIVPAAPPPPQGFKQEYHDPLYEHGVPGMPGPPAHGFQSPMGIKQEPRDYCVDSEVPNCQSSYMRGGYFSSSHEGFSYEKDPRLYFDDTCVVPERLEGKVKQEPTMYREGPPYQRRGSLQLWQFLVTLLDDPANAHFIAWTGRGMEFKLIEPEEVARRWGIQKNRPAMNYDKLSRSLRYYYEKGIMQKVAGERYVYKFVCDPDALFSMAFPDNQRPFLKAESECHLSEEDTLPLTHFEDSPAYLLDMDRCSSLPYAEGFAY

CGACGG: the binding signal with GABPA is 1.09 fold enrichment (6-mer frequency, TF over GST control); with ELF1, 1.01 fold enrichment (6-mer frequency, TF over GST control); with ETV5, 1 fold enrichment (6-mer frequency, TF over GST control); with SPIC, 1.15 fold enrichment (6-mer frequency, TF over GST control); with ELK4, 1.02 fold enrichment (6-mer frequency, TF over GST control); with ETV7 it was 1.13 fold enrichment (6-mer frequency, TF over GST control). Also, the binding signal with ETV3 was 1.05 fold enrichment (6-mer frequency, TF over GST control); with ETV6 it was 1.03 fold enrichment (6-mer frequency, TF over GST control).
